Our source for the activity change, negative = inhibition and Potency values is PubChem BioAssay AID894 (National Center for Advancing Translational Sciences (NCATS), 2007).

Out of some 150,000 compounds screened, about 6,500 (4.3%) were called active. Another 12% or so got no clear call; they are omitted. The sample holds actives, similar compounds and a random draw of the others, so the mix is not that of the screen. Values without a mark were called inactive. The call rests on the fitted dose curve; in most records, active means well fitted inhibition curve with a large enough effect (not every such curve was filed as active); inconclusive means small, poorly fitted or top-dose-only effect, or another doubt; inactive means no such curve, though single readings can be large or run the other way.
On the % scale 0 is the no-effect control and ±100 the full control effect; potency means the concentration at half of the fitted maximal effect.

The target of this assay is 15-hydroxyprostaglandin dehydrogenase [NAD(+)] (Homo sapiens) (UniProt P15428). The assay can be described thus: qHTS Assay for Inhibitors of HPGD (15-Hydroxyprostaglandin Dehydrogenase). The settings on record: purified HPGD, NADH fluorescence kinetic, PGE2 substrate; activity change, negative = inhibition: stronger effect = lower value. Summed up: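 NADH formation kinetics: reaction with 30 uM PGE2 and 1 mM NAD+ (final), 20 nM enzyme, Tris-HCl pH 8 with Tween 20, after 15 min compound preincubation at room temperature. Fluorescence change, last versus first of five reads.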
Sequence of 15-hydroxyprostaglandin dehydrogenase [NAD(+)] (Homo sapiens) (P15428 whole entry, looked up): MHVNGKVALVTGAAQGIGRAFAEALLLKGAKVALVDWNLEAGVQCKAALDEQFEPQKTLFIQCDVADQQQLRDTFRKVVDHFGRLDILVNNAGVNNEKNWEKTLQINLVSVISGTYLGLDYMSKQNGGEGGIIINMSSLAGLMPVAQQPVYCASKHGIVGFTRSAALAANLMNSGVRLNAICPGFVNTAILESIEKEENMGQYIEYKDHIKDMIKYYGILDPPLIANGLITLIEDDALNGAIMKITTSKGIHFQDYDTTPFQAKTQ
As for `CCCCCCCCCOC1OC(CO)C(O)C(O)C1NC(C)=O` (centres undefined), the activity change, negative = inhibition was -3.92%.
As to `O=[N+]([O-])c1ccc(N2CCNCC2)cc1NCc1cccnc1`, the activity change, negative = inhibition is -18.8%.
Take `Cc1c(Cl)cccc1NC(=S)NCc1ccc2c(c1)OCO2`: the activity change, negative = inhibition is -5.45%.
Take `COc1ccc(Br)cc1C(=O)NC(=S)Nc1cc(-c2nc3ccccc3[nH]2)ccc1C`: the Potency was 28.2 µM (active).
In the case of `CSCc1ccc(C(=O)Nc2cc(C)cc(C)c2)cc1`, the activity change, negative = inhibition was -12.7%.
Same read-out and setting: with `COC(=O)/C(C#N)=C/c1occc1C` the figure was -10.9%.
Consider `CCOC(=O)c1ccc(N2C(=O)CC(Sc3nc(O)c(CC)c(=O)[nH]3)C2=O)cc1` (centres undefined), for which the activity change, negative = inhibition is -10.7%.
Consider `CCOc1ncccc1C(=O)N(CC)CC(=O)Nc1ccc(NC(C)=O)cc1`, for which the activity change, negative = inhibition is -1.26%.
Still for that read-out and setting: then `O=C(c1ccc2c(c1)OCO2)N1CCN(C(=O)c2ccco2)CC1`, with -11.7%.
Same read-out and setting: then `COc1ccc2c(c1)O[C@@H](c1ccc3c(c1)OCO3)[C@H](OC(=O)NCCc1ccc(OC)c(OC)c1)C2=O`, with -3.81%; and `C(=N/Nc1cc(N2CCOCC2)nc(N2CCOCC2)n1)/c1ccccc1`, with -6.61%.
Still for that read-out and setting: then `Cc1nnnn1/C(=C\c1ccccc1)C(=O)OCC(=O)N1CC2(C)CC1CC(C)(C)C2` (centres undefined), with -7.09%.
For `O=C(CSc1nnc(SCc2ccc(Cl)cc2)s1)N/N=C/c1ccccc1Cl`, the activity change, negative = inhibition is -3.98%.
As to `CCOC(=O)c1sc(=S)n2c1[nH]c(=O)c1ccc(C(=O)OC)cc12`, the Potency is 8.91 µM (active).
On to `CN(c1ccc(C(=O)NCc2ccccn2)cc1)S(C)(=O)=O`, for which the activity change, negative = inhibition was -25.1%.
The same measure, in the same setting: with `CCOC(=O)c1c(/N=C/C2C(=O)CC(C)(C)CC2=O)sc(C)c1C` the figure was -11.6%.
The same measure, in the same setting: then `COc1cc(OC)cc(-c2nc3nc(C)c(CCC(=O)NCc4ccco4)c(C)n3n2)c1`, with -10.9%.
On to `O=C(Cc1cc(=O)[nH][nH]1)N/N=C/c1ccccc1[N+](=O)[O-]`, for which the activity change, negative = inhibition is -14.9%.
Still for that read-out and setting: with `CC1=C2[C@@H](O)[C@H]([C@@H](C)C(=O)NCCC(C)C)CC[C@@]2(C)C=CC1=O` the figure was -7.81%; with `Cc1ccc(Nc2ccc(C(N)=O)cc2[N+](=O)[O-])cc1`, -24.4%; with `Cc1ccc(Cl)cc1-c1ccc(/C=N/n2cnnc2)o1`, -18.9%.
In the case of `Cn1cccc1/C=N/NC(=O)c1ccc(OC(F)(F)C(F)F)cc1`, the activity change, negative = inhibition is -5.18%.
For the molecule `C=CCn1cc(C(=O)NCc2ccc(Cl)cc2)c(=O)c2cc(S(=O)(=O)N(CC)CC)ccc21`, the activity change, negative = inhibition was 15.1%.
Consider `Cc1ccc(C(=O)OCC(=O)NCc2ccc3c(c2)OCO3)s1`, for which the activity change, negative = inhibition was -10.3%.
As to `COc1ccc(CC(=O)Nc2ccc(C(=O)NC(C)(C)C)cc2)cc1`, the activity change, negative = inhibition is -10.9%.
`C=CCOc1c(Br)cc(/C=N\n2nnnc2N)cc1OC`: the activity change, negative = inhibition was -12.6%.
`COc1ccc(N2CCN(C(=O)CSc3ncnc4c3cnn4-c3ccc(OC)cc3)CC2)cc1`: the activity change, negative = inhibition was -8.74%.
On the same count and under the same terms, with `CCOc1ccc(C(=O)Nc2nccs2)cc1[N+](=O)[O-]` the figure was -16.3%.
Still for that read-out and setting: then `CCN(C(=O)CSc1ncn[nH]1)c1cccc2ccccc12`, with -11.5%.
In the case of `CC1CCCCC1NC(=O)CSc1nnc(N)s1` (centres undefined), the Potency was 17.8 µM (active).
On to `Cc1ccc(-c2n[nH]c(=S)n2/N=C/c2cc3c(cc2[N+](=O)[O-])OCO3)cc1`, for which the Potency is 1.58 µM (active).
In the case of `C/C(=C\C(=O)c1ccc(Br)cc1)N1CCCCC1`, the activity change, negative = inhibition was -21.6%.
On to `O=C1OC(OC(=O)c2ccccc2Br)C(N2CCOCC2)=C1Cl` (centres undefined), for which the activity change, negative = inhibition was -15.3%.
For the molecule `CCOC(=O)C1=C(c2ccc(OC)cc2)C(=O)c2ccccc2C1=O`, the activity change, negative = inhibition was -6.53%.
As for `CC1(C)CCCC2=C1CC1C(=O)N(c3ccccc3)C(=O)C1C2` (centres undefined), the activity change, negative = inhibition is 0.735%.
The same measure, in the same setting: then `COc1cccc(N(CC(=O)N2CCc3ccccc3C2)S(C)(=O)=O)c1`, with -5.24%; and `O=C(c1cccs1)n1nc(NCc2ccccc2)nc1NCc1ccccc1`, with -18.3%.
Turning to `O=C(Nc1ccon1)c1sc2ccccc2c1Cl`, the Potency was 15.8 µM (active).
As for `Cc1ccc(C(=O)N2CCCC2)c(F)c1F`, the Potency is 10 µM (active).
On to `Cc1ccc(C(=O)N2CCCCCC2)cc1Br`, for which the Potency is 5.01 µM (active).
Consider `CC(C)NS(=O)(=O)c1ccc(OCC(=O)Nc2ccc3c(c2)OCCO3)cc1`, for which the activity change, negative = inhibition is 0.139%.
In the case of `COc1ccc(C(=O)ON=C2c3ccccc3-c3ccccc32)cc1OC`, the activity change, negative = inhibition was -23.4%.
Still for that read-out and setting: then `CN(C)S(=O)(=O)c1ccc(N2CCCC2=O)c([N+](=O)[O-])c1`, with -7.1%.
With `CCCCNC(=O)C(=O)c1ccccc1NC(C)=O`, the activity change, negative = inhibition was -11.5%.
On to `NC(=O)c1c(NC(=O)CSc2nnc(-c3ccco3)n2N)sc2c1CCCC2`, for which the Potency was 14.1 µM (active).
For the molecule `S=c1[nH]nc2c3c4c(sc3ncn12)CCCC4`, the Potency is 20 µM (active).
On to `O=[N+]([O-])c1cccc(C2=NCCS2)c1`, for which the activity change, negative = inhibition was -12.8%.
Regarding `O=C(CSCC(=O)Nc1cccc([N+](=O)[O-])c1)Nc1ccccc1`, the activity change, negative = inhibition is -9.37%.
With `COc1nc(N(C)C)nc(N2CC(=O)N(CCNS(=O)(=O)c3ccc(C)cc3)C2=N)n1`, the activity change, negative = inhibition is -10.5%.
Consider `CC(C)Nc1nnc(SCC(=O)c2c[nH]c3ccccc23)s1`, for which the activity change, negative = inhibition was -16.2%.
Same read-out and setting: with `CCN(C(=O)COC(=O)c1c(NC(C)=O)sc(C)c1C)C1CCS(=O)(=O)C1` (centres undefined) the figure was -23.1%.
Consider `O=C(Nc1ccon1)c1cccc(Cl)c1`, for which the activity change, negative = inhibition was -28.3%.
Same read-out and setting: with `O=C(CS(=O)(=O)Cc1ccccc1)NCC1CCCO1` (centres undefined) the figure was -19.1%.
As for `COc1ccc2c(c1)CCc1c(C(=O)N3CCc4ccccc4C3)noc1-2`, the Potency is 17.8 µM (active).
Turning to `CCn1c(=O)cc(SCC(=O)NCCC2=CCCCC2)c2ccccc21`, the Potency is 7.08 µM (active).
Turning to `O=C(N/N=C/c1coc2ccccc2c1=O)c1cc2ccccc2o1`, the activity change, negative = inhibition is -20%.
For `O=C(NCCc1ccccc1)c1ccc(NC2=NC3CS(=O)(=O)CC3S2)cc1` (centres undefined), the activity change, negative = inhibition is -15.7%.
Still for that read-out and setting: then `CC(C)OCCCNC(=O)c1cc(Sc2ccc(F)cc2)nc2ccccc12`, with -12.9%; and `C/C=C(\C)C(=O)O[C@H]1CC(C)=C2C(=O)C=C(C)C2[C@@H]2OC(=O)[C@@](C)(OC(=O)C=C(C)C)C21` (some centres undefined), with -7.62%.
